Tau fibril ThT – qHTS for Inhibitors of Tau Fibril Formation, Thioflavin T Binding | Microtubule-associated protein tau (Homo sapiens), P10636 | recombinant tau K18 P301L, heparin-induced fibrillization, ThT fluorescence | Potency, µM (titrated, usually from 57.4 µM), hits mostly inhibitors | hit rate 2.1% among 270,000 | AID 1460, 2008; further: nearly all actives have a fitted effect of over 55% in size
Target sequence (P10636 561-689 P618L limits assumed): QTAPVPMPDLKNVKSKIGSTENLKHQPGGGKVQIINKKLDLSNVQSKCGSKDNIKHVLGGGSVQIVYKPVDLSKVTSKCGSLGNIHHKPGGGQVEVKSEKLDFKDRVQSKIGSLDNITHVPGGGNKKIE
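K18 P301L tau (15 uM + 0.24 uM Alexa 594-tagged), heparin 20 uM, NaOAc pH 7, 6 h 37 C; ThT 30 uM, 1 h RT, ex 450/em 510 nm.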
Sfp inh – qHTS Assay for Inhibitors of Bacillus subtilis Sfp phosphopantetheinyl transferase (PPTase). 4'-phosphopantetheinyl transferase ffp (Bacillus subtilis), Q9F4F7. Biochemical Sfp PPTase activity, qHTS. Potency, µM, actives largely listed as inhibitors. hit rate 3.5% among 310,000;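 further: the enzyme is Sfp with the accession as filed and its product quenches rhodamine fluorescence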
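After 15 min at room temperature with compound, 15 nM Sfp received 5 uM rhodamine-CoA plus 12.5 uM BHQ-2-ybbR (50 mM Hepes pH 7.6, 10 mM MgCl2). Rate came from the fluorescence difference over 30 min, ex 525/em 598 nm.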
Tau FP inhib – qHTS for Inhibitors of Tau Fibril Formation, Fluorescence Polarization | Potency, µM (highest dose often 57.7 µM), actives largely listed as inhibitors | AID 1468, 2008 | K18 P301L tau heparin fibrillization, Alexa594 FP, 6 h | hit rate 0.39% among 280,000; further: nearly all actives have a fitted effect of over 55% in size
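Human tau K18 […] P301L fragment, 15 uM unlabeled plus 0.24 uM Alexa 594-labeled tau (final), with compound and 20 uM heparin in 100 mM sodium acetate pH 7; 6 hr at 37 C, then Alexa 594 FP read.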
PLK1 PBD inh – qHTS for Inhibitors of PLK1-PDB (polo-like kinase 1 - polo-box domain): Primary Screen. Serine/threonine-protein kinase PLK1 (Homo sapiens), P53350. Plk1 PBD binding of FITC phosphopeptide, fluorescence polarization. Potency, µM, hits mostly inhibitors. hit rate 2.8% among 360,000; further: series mostly up to about 57 µM; nearly all actives have a fitted effect of over 65% in size
Target sequence (P53350 whole entry, looked up, the tested form may be a part): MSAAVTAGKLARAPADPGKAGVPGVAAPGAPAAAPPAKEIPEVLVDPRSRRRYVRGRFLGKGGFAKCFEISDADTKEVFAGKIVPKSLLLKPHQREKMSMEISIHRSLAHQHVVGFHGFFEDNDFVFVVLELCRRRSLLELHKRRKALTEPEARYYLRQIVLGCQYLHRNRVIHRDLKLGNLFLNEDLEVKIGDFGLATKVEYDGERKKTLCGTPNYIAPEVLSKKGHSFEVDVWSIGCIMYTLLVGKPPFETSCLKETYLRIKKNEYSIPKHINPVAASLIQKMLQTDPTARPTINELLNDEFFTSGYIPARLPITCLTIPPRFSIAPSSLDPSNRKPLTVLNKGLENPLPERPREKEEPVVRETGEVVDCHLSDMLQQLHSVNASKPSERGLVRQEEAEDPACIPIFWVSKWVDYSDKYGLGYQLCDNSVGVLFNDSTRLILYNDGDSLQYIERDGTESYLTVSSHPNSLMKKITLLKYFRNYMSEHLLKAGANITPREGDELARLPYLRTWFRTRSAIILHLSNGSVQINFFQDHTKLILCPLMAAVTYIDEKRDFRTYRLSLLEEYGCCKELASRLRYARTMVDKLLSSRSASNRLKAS
VDR inhibitor – Inhibitors of the vitamin D receptor (VDR): qHTS. Vitamin D3 receptor (Homo sapiens), P11473. VDR-SRC2-3 peptide fluorescence polarization, 2 h. Potency, µM, usual class: inhibitors. hit rate 0.93% among 400,000. AID 504847, 2011
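Signal is fluorescence polarization, reporting how far test compounds block the interaction of VDR with the SRC2-3 coregulator peptide after a 2 h room-temperature incubation.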
Tau fluor cs – Counterscreen qHTS for Inhibitors of Tau Fibril Formation, Fluorescence Polarization. hit rate 0.93% among 280,000. tau K18 P301L Alexa594 fluorescence, heparin fibrillization. AID 1463, 2008. Potency, µM (highest dose often 57.7 µM); further: nearly all actives have a fitted effect of over 55% in size
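Human tau K18 P301L (15 uM unlabeled, 0.24 uM Alexa 594-labeled) in 100 mM sodium acetate pH 7 with 20 uM heparin, 6 hr at 37 C. ThT 30 uM added, 1 hr ambient; Alexa 594 FP and total fluorescence read at 555/632 nm.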
Hits are given with their value; – = inactive; ? = inconclusive; · = no result given; ! = a repeat was not active; [ ] = dose if it differs, or a comment. This is a sample that favours compounds with a hit; in the whole collection about 6% have one here. The call rests on the fitted dose curve; in most records, active means well fitted curve in the direction sought with a large enough effect; inconclusive means small, poorly fitted or top-dose-only effect, or another doubt; inactive means no such curve, though single readings can be large; an effect the other way counts as inactive or inconclusive.

SMILES	Tau fibril ThT	Sfp inh	Tau FP inhib	PLK1 PBD inh	VDR inhibitor	Tau fluor cs
COc1ccc2c(c1OC)C(=O)N1N=C(c3ccc(F)cc3)CC21 (stereo not drawn)	–	–	–	12µM	?	–
CCCCNC(=O)C(CC)Sc1nc2sc(C(=O)OC)c(C)c2c(=O)n1N (stereo not drawn)	–	50µM	–	–	–	–
Cc1cccc(NC(=S)N=Nc2c(O)[nH]c3ccccc23)c1	7.9µM	–	–	–	–	14µM[quencher]
C#CCSc1nc2[nH]ncc2c(=O)[nH]1	–	–	–	–	–	–
Cc1ccc(C)c(N2CCN(C(=O)C3CCN(S(=O)(=O)c4cn(C)cn4)CC3)CC2)c1	–	·	–	·	–	–
O=C(NC(=S)Nc1ccc(S(=O)(=O)Nc2nccs2)cc1)c1ccccc1	–	–	–	–	–	–
NCC1OC(O[C@@H]2[C@H](O)[C@@H](OC3C(O)C(N)CC(N)C3OC3OC(CO)C(O)C(O)C3N)O[C@@H]2CO)C(N)C(O)C1O (stereo partly drawn)	–	·	–	·	·	–
O=C(O)C(Cc1cn[nH]n1)=NO	–	79µM	–	–	–	–
COc1ccc(-c2[nH]c(-c3ccc(C)cc3)nc2SCC(=O)NC2CCCC2)cc1	?	–	–	–	–	?
NC(=O)c1c(NC(=O)C2COc3ccccc3O2)sc2c1CCN(Cc1ccccc1)C2 (stereo not drawn)	?	–	?	–	–	–
CCOC(=O)Cn1cc(/C=N/N2C(=O)C3C4C=CC(C4)C3C2=O)c2ccccc21 (stereo not drawn)	–	–	–	15µM	?	–
CCOC(=O)C1CCN(C(=O)c2ccc3c(c2)sc2nc(-c4ccccc4)cn23)CC1	–	·	–	·	–	–
Cc1ccc2c3c(cccc13)-c1ccccc1C2=O	?	?	–	–	–	–
Cc1ccc2nc(N(Cc3cccnc3)C(=O)C3COc4ccccc4O3)sc2c1 (stereo not drawn)	–	·	–	·	–	–
CCCCN(C(=O)NC(=O)Nc1nc2ccc(OC)cc2s1)S(C)(=O)=O	–	56µM	–	–	–	–
CCCN(CCC)CCNC(=O)c1cc2c(=O)n(C)c3ccccc3c2n1C	?	–	–	19µM	–	–
Cc1cccc(NC(=O)CN2C(=O)C3CC=CCC3C2=O)c1C (stereo not drawn)	·	·	·	–	·	·
CCOc1cc(/C=C2\SC(=S)N(NS(=O)(=O)c3ccc(C)cc3)C2=O)ccc1O	·	·	·	–	–	·
C=CCN1C(c2ccccc2)=CS/C1=C(\C#N)c1nnc2n1CCCCC2	–	63µM	–	–	–	–
COc1cc(/C=C/C(=O)O)cc(S(=O)(=O)Nc2ccc(S(=O)(=O)N3CCCCC3)cc2)c1OC	·	·	·	–	–	·
O=C(c1ccc(NC2=NC3CS(=O)(=O)CC3S2)cc1)N1CCN(c2ccccc2)CC1 (stereo not drawn)	·	–	·	–	–	·
O=C1NC(=O)/C(=C\c2ccc(Br)o2)S1	·	?	·	–	–	·
CC(C)(C)OC(=O)N1CCCC(C(=O)Nc2ccc(C(=O)N3CCOCC3)cc2)C1 (stereo not drawn)	·	·	·	–	–	·
COc1ccc2c(c1)c1nnc(SC)nc1n2Cc1ccccc1	·	·	·	·	–	·
CCCN(CCC)S(=O)(=O)c1ccc(Cl)c([N+](=O)[O-])c1	–	–	–	–	–	–
SMILES	Tau fibril ThT	Sfp inh	Tau FP inhib	PLK1 PBD inh	VDR inhibitor	Tau fluor cs
Cc1ccc(NC(=O)c2ccc3nc(N4CCOCC4)sc3c2)c(Cl)c1	·	50µM	·	?	–	·
O=C(NCc1ccco1)c1ccc2c(c1)C(=O)c1ccccc1-2	13µM	11µM	?	–	–	–
CCn1c(SCC(=O)N/N=C/C=C/c2ccco2)nc2ccccc21	?	44.7µM	?	?	?	–
C/C(=N/NS(=O)(=O)c1cc(C)ccc1C)c1ccncc1	·	–	·	15µM	?	·
C=CCNC(=S)NNc1nc(N2CCCC2)nc(N2CCCC2)n1	·	40µM	·	–	?	·
Cc1ccnc(NC(=O)c2cccc([N+](=O)[O-])c2C)c1	–	–	–	–	–	–
CN1c2ccsc2/C(=N/Nc2ccc(F)cc2)CS1(=O)=O	?	–	?	27µM	–	?
COc1ccc(-c2[nH]c(-c3ccc(OC)c(OC)c3)nc2SCC(=O)Nc2ccccc2)cc1	–	·	–	·	–	6.3µM[quencher]
CCCS(=O)(=O)NC(=O)C1(C)CCN(C(=O)Cc2cccc3ccccc23)C1 (stereo not drawn)	·	·	·	–	·	·
COc1ccnc(CSC(N)=Nc2ccc(F)cc2)c1	28.2µM	22.4µM	?	?	?	–
O=c1[nH]c2ccccc2c(O)c1-[n+]1ccccc1	–	–	–	–	–	–
NC(=O)c1ccccc1NC(=O)c1ccccc1Cl	–	–	–	–	–	–
CCS(=O)(=O)N1CCN(CC(=O)NC2CCCCC2)CC1	–	–	–	21µM	–	–
Cc1ccc(NC(=O)C(OC(=O)c2ccc(F)cc2)c2ccccc2)cc1Cl (stereo not drawn)	–	–	?	–	–	?
O=C(NN1C(=O)c2ccccc2NC1c1ccc([N+](=O)[O-])o1)c1ccccc1 (stereo not drawn)	?	–	?	–	–	–
CC(=O)Nc1c([N+](=O)[O-])cc2[nH]c(=O)[nH]c2c1[N+](=O)[O-]	?	20µM	–	?	–	–
COCCNC(=O)/C(C#N)=C/c1ccc(OC(=O)c2cccs2)c(OC)c1	?	–	–	–	71µM	–
c1ccc2c(Nc3nc4c(s3)CCCC4)cccc2c1	?	50µM	–	?	–	?
CC(C)N(CCNS(=O)(=O)c1ccc(Cl)cc1)C(C)C	–	–	–	–	–	–
O=C(CC1C(=O)N(c2ccc(F)cc2)C(=O)N1Cc1ccc2c(c1)OCO2)Nc1ccc(Cl)cc1 (stereo not drawn)	–	·	?	·	–	?
CCOC(=O)Cn1nnc(-c2cc(OC)c(OC)c(OC)c2)n1	–	–	–	–	–	–
O=[N+]([O-])c1ccc(N2CCCC2)cc1NC1CC1	14µM	–	–	–	–	–
COc1ccc(C(=O)NCC(=O)N=Nc2c(O)n(Cc3ccccc3)c3ccccc23)cc1OC	?	–	–	–	–	–
Cc1ccc(C)c(NC(=O)CN2C(=O)c3cccnc3Oc3ccc(C)cc32)c1	–	·	–	·	–	–
COc1ccc(/C=C/C(=O)c2cc3cccc(OC)c3oc2=O)cc1	7.1µM	?	–	–	?	–
COc1ccc(N2CCC(CNC(=S)Nc3cccc(C)c3)C2)cc1 (stereo not drawn)	?	–	–	?	–	14.1µM[quencher]
C=CCC(C)(O)c1ccccc1 (stereo not drawn)	–	–	–	·	–	–
